NIH3T3 tox – cytotoxic compounds in NIH 3T3 cells; NIH 3T3 viability, CellTiter-Glo ATP luminescence, 48-72 h; Potency, µM (series often up to 96.7 µM), for inactives: at the top dose activity change, negative = cytotoxicity, usual class: inhibitors; actives 4.3% (n = 94,000); AID 1345082; further: nearly all actives have a fitted effect of over 55% in size
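Mouse fibroblast NIH 3T3 cells, 400 per well, received compound via pintool and were incubated for 48 or 72 hr prior to CellTiter-Glo ATP luminescence measurement.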
GPT2 inh – inhibitors of human GPT2 alanine aminotransferase | Potency, µM (titrated, usually from 57.7 µM), without a hit: top-dose activity change, negative = inhibition, actives largely listed as inhibitors | Q8TD30 | Recombinant GPT2, coupled pyruvate oxidase/HRP Amplex Red fluorescence | actives 0.25% (n = 100,000); further: nearly all actives have a fitted effect of over 60% in size
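Fluorescence read-out: pyruvate from GPT2 turnover coupled to pyruvate oxidase, HRP and Amplex Red (0.2mM ThPP, 0.2U/mL PO and HRP, 50uM Amplex final). Substrates 250uM a-KG, 2mM L-alanine; enzyme 10ng/uL; 30 min RT.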
HEK cytotox – HEK 293 cell cytotoxicity; Potency, µM (doses to about 115 µM), inactives show at the highest dose activity change, negative = cytotoxicity, most hits filed as inhibitors; HEK 293 viability, ATP luminescence (CellTiter-Glo), 48-72 h; actives 6.6% (n = 94,000); AID 1345083; further: nearly all actives have a fitted effect of over 60% in size
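HEK 293 cells at 250 cells/well were exposed to compounds by pintool transfer for 48 or 72 hr at 37 degree Celsius, 5% CO2. Viability was read as ATP-coupled luminescence with CellTiter-Glo after 10 min at room temperature.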
hNpr1 antagonist – human Npr1 receptor antagonism; P16066; HEK293 hNpr1 GloSensor cGMP, ANP-stimulated luminescence; Potency, µM (doses to about 46.3 µM), for inactives: at the highest dose activity change, negative = inhibition, actives largely listed as inhibitors; actives 1.6% (n = 76,000); AID 1347048; calls by dose curve; further: nearly all actives have a fitted effect of over 60% in size
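HEK293 cells stably expressing human Npr1 and cGMP GloSensor pGS-40F, loaded 2 h with 2% GloSensor reagent, given compound 30 min at room temperature. Luminescence read before and 20 min after 0.1 nM hNppA.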
Luciferase inh – Photinus pyralis luciferase inhibition; AID 1347043; purified P. pyralis luciferase, luminescence, biochemical; Potency, µM (series often up to 115 µM), actives largely listed as inhibitors; P08659; actives 2.5% (n = 76,000); further: nearly all actives have a fitted effect of over 65% in size
Target sequence (P08659 whole entry, looked up): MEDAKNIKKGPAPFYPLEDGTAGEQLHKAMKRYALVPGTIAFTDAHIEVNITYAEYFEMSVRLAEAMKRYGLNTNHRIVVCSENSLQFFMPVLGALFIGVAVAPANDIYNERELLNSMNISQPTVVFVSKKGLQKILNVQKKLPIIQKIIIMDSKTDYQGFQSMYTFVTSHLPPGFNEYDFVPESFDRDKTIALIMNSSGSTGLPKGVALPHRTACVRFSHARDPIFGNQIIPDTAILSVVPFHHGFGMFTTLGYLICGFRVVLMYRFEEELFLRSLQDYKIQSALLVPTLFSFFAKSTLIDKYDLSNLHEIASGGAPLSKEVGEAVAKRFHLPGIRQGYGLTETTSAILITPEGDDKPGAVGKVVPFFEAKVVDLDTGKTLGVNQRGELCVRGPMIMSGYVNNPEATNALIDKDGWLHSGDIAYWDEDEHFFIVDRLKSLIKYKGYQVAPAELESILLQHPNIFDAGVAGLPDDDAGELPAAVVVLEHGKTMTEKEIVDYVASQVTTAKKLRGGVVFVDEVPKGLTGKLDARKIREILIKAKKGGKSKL
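Inhibitors were tested against purified firefly luciferase in a biochemical, low-substrate format (both substrates at 10uM) and luminescence measured with a CCD imager.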
The depositor's hits bear a star; [ ] = dose if it differs, or a comment. Shown are actives, neighbours in structure and some others; about 10% of the full set was active somewhere. Unless noted, the call rests on the fitted dose curve; in most records, active means well fitted curve in the direction sought with a large enough effect; inconclusive means small, poorly fitted or top-dose-only effect, or another doubt; inactive means no such curve, though single readings can be large; an effect the other way counts as inactive or inconclusive. On the % scale 0 is the no-effect control and ±100 the full control effect; potency means the concentration at half of the fitted maximal effect.

Results for CN(C)c1nccnc1OC1CCN(C(=O)c2ccncc2)C1 (centres undefined) ?
NIH3T3 tox: inactive; GPT2 inh: 2%; HEK cytotox: 0%; hNpr1 antagonist: 0%; Luciferase inh: inactive

How did CS(=O)(=O)c1ccc(CC(=O)N[C@H]2CCOC[C@H]2C2CCOCC2)cc1 do in these assays?
NIH3T3 tox: 4%; GPT2 inh: 2%; HEK cytotox: 1%; hNpr1 antagonist: -3%; Luciferase inh: inactive

Results for COc1ccc2[nH]c(CN3CCC(CCC(=O)NCc4ccc(F)cc4)CC3)c(C)c2c1 ?
NIH3T3 tox: inconclusive; GPT2 inh: 4%; HEK cytotox: 28µM*; hNpr1 antagonist: 0%; Luciferase inh: inactive

What do the screens show for `CN(CCn1ccnc1)c1ccc(-c2nc(-c3cccc(Cl)c3)no2)cn1`?
NIH3T3 tox: inconclusive; GPT2 inh: inactive; HEK cytotox: 35µM*; hNpr1 antagonist: inconclusive; Luciferase inh: 3.2µM*

What do the screens show for `Cn1cc(-c2ccnc(N3CCOCC3)c2)c2nc(COc3ccc(Cl)cc3)cn2c1=O`?
NIH3T3 tox: 28µM*; GPT2 inh: 5%; HEK cytotox: inconclusive; hNpr1 antagonist: inconclusive; Luciferase inh: inconclusive

What do the screens show for `COc1cccc(-c2cn3cc(C(=O)N4CCN(C(C)=O)CC4)nc3s2)c1`?
NIH3T3 tox: inconclusive; GPT2 inh: inactive; HEK cytotox: inconclusive

What do the screens show for `CC(C)CCN1CCC2(C1)C(=NC1CCCC1)NC(=O)N2c1cccnc1` (centres undefined)?
NIH3T3 tox: 32µM*; GPT2 inh: -7%; HEK cytotox: -10%

Results for Cn1cc(-c2ccccc2Oc2ccccc2)c2nc(CN3CCOCC3)cn2c1=O ?
NIH3T3 tox: 89µM*; GPT2 inh: -1%[88.5 µM]; HEK cytotox: -7%[172 µM]; hNpr1 antagonist: 1%[70.6 µM]; Luciferase inh: inactive

How did COc1ccccc1-c1cccc(CN2CCC(NC(=O)Nc3ccccc3)CC2)c1 do in these assays?
NIH3T3 tox: 18µM*; GPT2 inh: inconclusive; HEK cytotox: 22µM*

What do the screens show for `O=C1Nc2ccccc2CC12CCCN(CC1CC1)C2` (centres undefined)?
NIH3T3 tox: 1%[138 µM]; GPT2 inh: inactive; HEK cytotox: -3%[172 µM]

What do the screens show for `O=C(NCCc1ccc(F)cc1)C1CCN(Cc2ccccc2-c2ccccc2F)CC1`?
NIH3T3 tox: 35µM*; HEK cytotox: 28µM*

Results for Cc1nn(-c2ccccc2)c2c1C(C)N(C1CCN([S+](=O)([O-])c3c(C)noc3C)CC1)C2=O (centres undefined) ?
NIH3T3 tox: -19%; HEK cytotox: 2%

What do the screens show for `Clc1ccc(Cn2ccnc2-c2cc3n(n2)CCCNC3)cc1Cl`?
NIH3T3 tox: 25µM*; GPT2 inh: 5%; HEK cytotox: inconclusive; hNpr1 antagonist: -4%; Luciferase inh: inactive

How did CC(C)NC(=O)C[C@@H]1CCNC[C@@H]1Cc1cc(CC2CCCCC2)on1 do in these assays?
NIH3T3 tox: 100µM*; GPT2 inh: inactive; HEK cytotox: inconclusive; hNpr1 antagonist: -1%[70.6 µM]; Luciferase inh: inactive

Results for CCn1ccc(C(=O)NCC2Cn3cccc3C(=O)N2CC(C)C)n1 (centres undefined) ?
NIH3T3 tox: 0%; GPT2 inh: 4%; HEK cytotox: -8%; hNpr1 antagonist: -17%; Luciferase inh: inactive

What do the screens show for `CC(C)c1ccc([S+](=O)([O-])N2CC(CNC(=O)c3cnn(C)c3)C3(CN(c4ccccc4)C3)C2)cc1` (centres undefined)?
NIH3T3 tox: inconclusive; GPT2 inh: -18%; HEK cytotox: inconclusive; hNpr1 antagonist: -12%; Luciferase inh: inactive

Results for Cc1ncsc1CN1CCC(N2C(=O)C(OCC3CC3)C23CCCCC3)CC1 (centres undefined) ?
NIH3T3 tox: -27%; GPT2 inh: inactive; HEK cytotox: inconclusive; hNpr1 antagonist: -2%; Luciferase inh: inactive

How did Cc1ccc(C(CC(=O)N2CCc3ccccc3C2)c2cn(C)c3ccccc23)cc1 (centres undefined) do in these assays?
NIH3T3 tox: inconclusive; GPT2 inh: inconclusive; HEK cytotox: inconclusive; hNpr1 antagonist: -18%; Luciferase inh: 35µM*

How did O=c1cc(-c2cccnc2)oc2c(NCc3ccc(F)cc3)nccc12 do in these assays?
NIH3T3 tox: 50µM*; GPT2 inh: 3%[88.5 µM]; HEK cytotox: -58%[172 µM]; hNpr1 antagonist: -5%[70.6 µM]; Luciferase inh: inactive

How did CN(C)Cc1cc(C[C@@H]2C[C@H](NC(=O)Nc3ccc(F)cc3)C2(C)C)no1 do in these assays?
NIH3T3 tox: inconclusive; GPT2 inh: -2%[88.5 µM]; HEK cytotox: inconclusive; hNpr1 antagonist: -20%[70.6 µM]; Luciferase inh: inactive

What do the screens show for `Cn1cc(-c2cccc(OC(F)(F)F)c2)c2nc(CN3CCNC(=O)C3)cn2c1=O`?
NIH3T3 tox: 100µM*; GPT2 inh: -49%[88.5 µM]; HEK cytotox: -24%[172 µM]; hNpr1 antagonist: -6%[70.6 µM]; Luciferase inh: inactive

How did O=C(CC1CCCN(c2cn[nH]c(=O)c2)C1)NC1CCN(Cc2ccccc2)CC1 (centres undefined) do in these assays?
NIH3T3 tox: -1%; GPT2 inh: inactive; HEK cytotox: 7%; hNpr1 antagonist: 2%; Luciferase inh: inactive

Results for O=C(CNC(=O)c1cccc(-c2ccc(C(F)(F)F)cc2)c1)NCCC1CCCCC1 ?
NIH3T3 tox: 22µM*; GPT2 inh: inactive; HEK cytotox: 22µM*

Results for C#CCNC(=O)c1nc(-c2ccc(Cl)cc2)c2ccccn12 ?
NIH3T3 tox: inconclusive; GPT2 inh: inactive; HEK cytotox: inconclusive; hNpr1 antagonist: -1%[70.6 µM]; Luciferase inh: 45µM*

Results for CCOc1ccc(NC(=O)C2(C)CCCCC(=O)N2)cc1 (centres undefined) ?
NIH3T3 tox: -7%; GPT2 inh: inactive; HEK cytotox: -5%; hNpr1 antagonist: 0%; Luciferase inh: inactive

How did CN(C)Cc1nnc(C2CC(NC(=O)c3ccnnc3)C2)n1C (centres undefined) do in these assays?
NIH3T3 tox: -1%; GPT2 inh: inactive; HEK cytotox: -7%; hNpr1 antagonist: 16%; Luciferase inh: inactive

How did Cc1nn(-c2ccc(C(C)C)cc2)c(C)c1[C@@H]1C=C[C@@H](NCc2cccc(Cl)c2)C1 do in these assays?
NIH3T3 tox: 13µM*; GPT2 inh: inactive; HEK cytotox: 10µM*; hNpr1 antagonist: inconclusive; Luciferase inh: 45µM*

Results for CCOc1ccc(-c2cc3c(=O)n(CCNC(=O)c4ccccc4)ccn3n2)cc1 ?
NIH3T3 tox: -1%; GPT2 inh: inactive; HEK cytotox: -4%; hNpr1 antagonist: 0%; Luciferase inh: inconclusive

Source: PubChem
